Sampled rows, rich in hits. Any-hit rate of the full collection: about 10%.
VP16 counter: VP16 counterscreen qHTS for inhibitors of ROR gamma transcriptional activity. Drosophila S2 Gal4-VP16 UAS-luciferase, luminescence, 20 h. Potency, µM (titrated, usually from 53.6 µM), without a hit: at the top dose activity, negative = inhibition, actives largely listed as inhibitors. actives 3.5% (n = 310,000). AID 2546, 2010;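 also: Gal4-VP16 expression switched on by copper sulfate through the metallothionein promoter; % is scaled to controls: 0 for no effect and ±100 for the full control effect; nearly all actives have a fitted effect of over 50% in size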
SW480 rerep: A quantitative high throughput screen for small molecules that induce DNA re-replication in SW480 colon adenocarcinoma cells. SW480 DNA re-replication, Hoechst DNA content imaging, 48 h. Potency, µM (top dose mostly 46.1 µM), for inactives: at the top dose re-replication activation, hits mostly activators. actives 1.8% (n = 340,000); also: % of control where 0% means no effect; nearly all actives have a fitted effect of over 55% in size
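First, 250 cells per well were seeded. Next, compound or vehicle (23 nL) was pinned in, plates sat 48 hr at 37 C. Finally Hoechst was added for 40 min before fluorescence scanning.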
MCF10A rereplic: A quantitative high throughput screen for small molecules that induce DNA re-replication in MCF 10a normal breast cells; Potency, µM (series often up to 46.1 µM), for inactives: at the highest dose activity, positive = re-replication, usual class: activators; actives 2.9% (n = 350,000); AID 624296, 2012; MCF 10A DNA re-replication, Hoechst nuclear intensity, 48 h; also: % of control where 0% means no effect; nearly all actives have a fitted effect of over 50% in size
RORgamma inh: qHTS for inhibitors of ROR gamma transcriptional activity; Drosophila S2 Gal4-RORgamma UAS-luciferase reporter, 20 h; Nuclear receptor ROR-gamma (Mus musculus), P51450; Potency, µM (titrated, usually from 53.6 µM), inactives show at the top dose activity change, negative = inhibition, hits mostly inhibitors; actives 5.4% (n = 310,000); also: % is scaled to controls: 0 for no effect and ±100 for the full control effect; nearly all actives have a fitted effect of over 60% in size
Target sequence (P51450 whole entry, looked up, the tested form may be a part): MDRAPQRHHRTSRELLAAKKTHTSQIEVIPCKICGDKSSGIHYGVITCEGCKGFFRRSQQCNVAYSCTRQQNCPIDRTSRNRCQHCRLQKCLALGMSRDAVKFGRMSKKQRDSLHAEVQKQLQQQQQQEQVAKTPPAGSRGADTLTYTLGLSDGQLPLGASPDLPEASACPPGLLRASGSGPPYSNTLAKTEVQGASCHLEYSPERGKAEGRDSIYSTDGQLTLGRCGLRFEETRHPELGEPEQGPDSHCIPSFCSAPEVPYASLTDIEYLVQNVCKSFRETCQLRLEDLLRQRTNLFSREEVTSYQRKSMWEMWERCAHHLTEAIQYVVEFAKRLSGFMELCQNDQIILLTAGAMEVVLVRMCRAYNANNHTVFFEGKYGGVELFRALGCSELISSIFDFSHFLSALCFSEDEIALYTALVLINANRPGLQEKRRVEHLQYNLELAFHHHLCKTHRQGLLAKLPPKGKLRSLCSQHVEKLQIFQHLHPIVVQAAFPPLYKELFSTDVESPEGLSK
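Stably transfected Drosophila Schneider cells are the test system, with ROR gamma fused to Gal4 and luciferase under UAS control; luminescence is read after 20 hr of 700 uM copper sulfate induction at ambient temperature.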
KB-3-1 cytotox: qHTS assay for MDR1-selective chemotherapeutics: Primary screen using the parental adenocarcinoma cell KB-3-1 | AID 1347075, 2019 | actives 1.4% (n = 400,000) | Potency, µM (top dose mostly 46.1 µM), most hits filed as cytotoxic | KB-3-1 viability, CellTiter-Glo ATP luminescence, 72 h; also: % is scaled to controls: 0 for no effect and ±100 for the full control effect; nearly all actives have a fitted effect of over 60% in size
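Screening of KB-3-1 cells (DMEM, 10% FBS, phenol-red free) ran from lowest to highest compound concentration; after 72 h at 37 °C viability was read luminescently and curves fitted.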
KB-V1 cytotox: qHTS assay for MDR1-selective chemotherapeutics: Primary screen using the drug-selected MDR subline cells KB-V1; KB-V1 MDR cells viability, CellTiter-Glo, 72 h; Potency, µM (top dose mostly 46.1 µM), actives largely listed as cytotoxic; actives 3.4% (n = 400,000); AID 1347076, 2019; also: % is scaled to controls: 0 for no effect and ±100 for the full control effect; nearly all actives have a fitted effect of over 60% in size
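Luminescent ATP read-out (CellTiter-Glo, 10 min) measures survival of drug-selected KB-V1 MDR cells after 72 h, 37 degrees C compound exposure. Medium: phenol-red-free DMEM, 10% FBS. Values from fitted concentration-response curves.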
Starred values were filed as active, the others as inactive; i = inactive; ? = inconclusive; · = not tested or not shown; [ ] = another dose, or the depositor's remark. Calls follow the shape of the dose curve; as a rule, active = well fitted curve in the direction sought with a large enough effect; inconclusive = small, poorly fitted or top-dose-only effect, or another doubt; inactive = no such curve, though single readings can be large; an effect the other way counts as inactive or inconclusive. Potency is read from the fitted curve at half-maximal effect.

SMILES	VP16 counter	SW480 rerep	MCF10A rereplic	RORgamma inh	KB-3-1 cytotox	KB-V1 cytotox
COC(=O)c1ccc(CN(c2ccc(C(=O)O)c(O)c2)S(=O)(=O)c2ccc(Cl)c([N+](=O)[O-])c2)cc1	-6%	-1%	3.7µM*	32%	i	i
O=C(COC(=O)c1cc(S(=O)(=O)N2CCOCC2)ccc1F)NCc1ccco1	0%	-4%	3%	0%	i	i
COc1cccc(N(C(=O)c2snc(C(N)=O)c2N)C(C(=O)NCC2CCCO2)c2cccs2)c1 (stereo not drawn)	24%	-3%	-9%	?	i	?
COc1cc(C(C[N+](=O)[O-])c2c(C)[nH]c3ccccc23)cc(OC)c1OC (stereo not drawn)	11%	-3%	-2%	-32%	?	?
O=C(N/N=C/c1cc([N+](=O)[O-])ccc1Cl)c1cc(-c2ccccc2)nc2ccccc12	3%	-2%	2%	14%	i	i
Cc1c(N)cccc1-c1nc2ccccc2[nH]1	?	-1%	4%	11µM*	i	i
CCn1cc2nc(SCC(=O)Nc3ccc(C)cc3)n(Cc3ccc(C)cc3)c(=O)c2n1	·	·	·	·	i	i
COc1cccc(CNC(=O)CCNS(=O)(=O)c2ccc(C)cc2)c1	·	-9%	-2%	·	i	i
CCOc1cc(-c2ccc3c(c2)OCO3)cc(=[O+]CC)c2c(C)oc(C)c12	·	·	·	·	i	i
CN1CCC2(CC1)CCN(C(=O)c1cccc(F)c1)CC2	6%	·	·	0%	·	·
Cc1ccc(C)c(NC(=S)NCCc2ccc(F)cc2)c1	3.2µM*	?	?	2.5µM*	i	i
Cc1ccccc1CNC(=O)CN1C(=O)C2CCCCN2c2ccc(C(=O)N3CCCC3)cc21 (stereo not drawn)	·	·	·	·	i	i
Cc1ccc(CNC(=O)CCC(=O)N2CC3CCCN3c3ccccc32)cc1 (stereo not drawn)	·	·	·	·	i	?
COCCOC(=O)C1=C(C)NC(C)=C(C(=O)OC(C)C)[C@@H]1c1cccc([N+](=O)[O-])c1	6%	·	·	10%	·	·
Cc1c(NC(=O)c2ccccc2NS(=O)(=O)c2ccc(Br)cc2)c(=O)n(-c2ccccc2)n1C	3%	4%	13%	28%	i	23µM*
COc1cc(-c2nnc(COc3ccc4ccccc4c3)o2)cc(OC)c1OC	0%	-2%	?	8%	i	23µM*
CCCCN1C(=O)C(=O)c2cc(Cl)ccc21	·	?	23µM*	·	?	?
COc1cc(/C=C/[N+](=O)[O-])ccc1OC(=O)c1cc2ccccc2oc1=O	7.1µM*	21%	?	16µM*	i	?
COC(=O)c1ccc(C(=O)OC)c(NC(=S)N2CCC(N3CCCCC3)CC2)c1	-1%	14%	-2%	-19%	i	i
CCCCCCc1cc2cc(C(=O)NCc3ccccc3)c(=N)oc2cc1O	?	?	7.3µM*	?	i	i
CN(C)S(=O)(=O)c1ccc2nc(NC(=O)c3cccnc3)sc2c1	-11%	-22%	2%	-33%	i	i
COc1cccc(Cn2cnc(-c3ccccc3OC)c2C2CC2)c1	·	·	·	·	?	18µM*
Cc1nn(-c2ccccc2)c(C)c1/C=N/Nc1nc2ccccc2[nH]1	-2%	?	?	5%	?	?
CC1OC(C2CCCCC2)Cc2[nH]c(=S)[nH]c(=O)c21 (stereo not drawn)	·	·	·	·	i	?
O=C(N/N=C/c1ccccc1O)c1cccc(C(F)(F)F)c1	2µM*	?	?	1µM*	?	?
SMILES	VP16 counter	SW480 rerep	MCF10A rereplic	RORgamma inh	KB-3-1 cytotox	KB-V1 cytotox
CCN(CC)CCNC(=O)C(=O)Nc1c2c(nn1-c1ccc(F)cc1)CSC2	·	·	·	·	i	i
COc1ccc(S(=O)(=O)c2c(Nc3c(C)cccc3C)sc(C(=O)c3ccc(F)cc3)c2N)cc1	·	·	·	·	5.8µM*	?
CCOc1ccccc1NC(=O)CSc1nnc(CC)c(CC)n1	·	·	·	·	i	i
CC(=O)Nc1nc2ccccc2[nH]1	17%	0%	-4%	-10%	i	i
Cc1ccsc1C(=O)Nc1nccs1	?	7%	-5%	11µM*	i	i
CC(C)(C)C(=O)Nc1cc2nn(-c3ccccc3)nc2cc1Cl	3.5µM*	7.3µM*	?	0.63µM*	i	i
C/C(=N\NC(=O)c1cccc2ccccc12)c1ccccn1	·	?	?	·	?	i
Cc1cc(C)nc(N/C(=N\S(=O)(=O)Cc2ccccc2)Nc2ccccc2Br)n1	-24%	?	4.1µM*	-21%	i	?
COc1ccc(N(C(=O)c2ccccc2)S(=O)(=O)c2ccc3c(c2)n(C)c(=O)n3C)cc1	·	·	·	·	i	i
Cc1nc(C)c(CCNS(=O)(=O)c2ccc(C)c(C)c2)s1	·	·	·	·	?	21µM*
S=c1[nH]c2ccccc2n1CCOc1ccccc1	2.8µM*	?	-2%	-15%[1.91 µM]	i	i
Cn1c(NCCCN2CCOCC2)nc2c1c(=O)n(Cc1ccc(Cl)c(Cl)c1)c(=O)n2C	-1%	1%	?	-22%	i	15µM*
CCOc1ccc(CN(C)CC(=O)Nc2ccc([N+](=O)[O-])cc2Cl)cc1	?	4%	8%	31%	i	16µM*
CCc1nnc(NC(=O)c2ccc(S(=O)(=O)N(CC)CC)cc2)s1	?	-3%	25%	-39%	i	i
